The record followed here is PubChem BioAssay (NCATS).

Structures are written as SMILES. Records with an inconclusive call do not appear. A call without a number means that no potency is given here. A number with no mark means an inactive call. Calls of active or inactive are those of the source. The call rests on the fitted dose curve; in most records, active means well fitted curve in the direction sought with a large enough effect; inconclusive means small, poorly fitted or top-dose-only effect, or another doubt; inactive means no such curve, though single readings can be large; an effect the other way counts as inactive or inconclusive.

Experiment [1] can be described thus: HepG2 cells viability qHTS for Zika virus inhibitors (AID 1347168). The gist of the method: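 Luminescent ATP readout (CellTiter Glo) after 30 min at 37 degrees C gives viability; cells in DMEM + 4% FBS were treated 24 to 48 hours with compound, following overnight attachment.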
For orientation: Quantitative high-throughput screening tests each substance at several concentrations.

Experiment [2] can be described thus: Tertiary RLuc qRT-PCR qHTS assay for Zika virus inhibitors (AID 1347169). Further: nearly all actives have a fitted effect of over 55% in size. Further: potency means the concentration at half of the fitted maximal effect. On activity change, negative = inhibition: top concentration of the series differs between compounds. In a few lines: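 Orthogonal cell-based infection assay using recombinant ZIKV-RLuc (Cambodian) in Vero cells; compound added prior to virus at MOI 1-2. Incubation lasts 48-72 hrs at 37 degrees C before live-cell Renilla substrate is added and luminescence measured.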
On the technique in general: In qPCR the cycle at which signal appears reflects the starting amount.

Experiment [3] is described as follows: OV-KATE Cancer Cell Toxicity qHTS against the NCATS CANVASS Library (AID 1347345). The gist of the method:
(§1)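 Step one: seed 1000 cells per well. Step two: incubate 4 h. Step three: add test compounds in 11 concentrations. Step four: culture 72 h, then add CellTiter-Glo and record luminescence after 15min.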

A short description of experiment [4]: HPAF-II Cancer Cell Toxicity qHTS against the NCATS CANVASS Library (AID 1347346). Further: series mostly up to about 38 µM; nearly all actives have a fitted effect of over 55% in size. The gist of the method: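 First, HPAF-II cells are plated (1000 cells/well) and held 4 h at 37 degrees C. Next, compounds are pin-transferred as an 11-point series. After 72 h, CellTiter-Glo is added and luminescence measured.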
Experiment [5] can be described thus: UWB1.289 Cancer Cell Toxicity qHTS against the NCATS CANVASS Library (AID 1347347). Further: series mostly up to about 38 µM; nearly all actives have a fitted effect of over 60% in size. In a few lines:
as §1

Experiment [6] is described as follows: OV-SAHO Cancer Cell Toxicity qHTS against the NCATS CANVASS Library (AID 1347348). Further: series mostly up to about 38 µM; nearly all actives have a fitted effect of over 55% in size. The gist of the method:
as §1

Experiment [7] is described as follows: Panc-1005 Cancer Cell Toxicity qHTS against the NCATS CANVASS Library (AID 1347349). Further: series mostly up to about 38 µM; nearly all actives have a fitted effect of over 60% in size. In a few lines: as §1
Experiment [8] is described as follows: SW1088 Cancer Cell Toxicity qHTS against the NCATS CANVASS Library (AID 1347350). Further: series mostly up to about 38 µM; nearly all actives have a fitted effect of over 75% in size. The gist of the method: as §1
Experiment [9] is described as follows: U-118MG Cancer Cell Toxicity qHTS against the NCATS CANVASS Library (AID 1347351). Further: series mostly up to about 38 µM. The gist of the method: as §1
Experiment [10] is described as follows: COV-362 Cancer Cell Toxicity qHTS against the NCATS CANVASS Library (AID 1347352). Further: series mostly up to about 38 µM. In a few lines: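 First, 1000 cells go into each well and rest for 4 hours. Next, an 11-point dilution range is pinned in. Plates then incubate 72 hours before CellTiter-Glo addition and luminescence reading.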

Regarding `CCCCCOc1cc2c(cc1-c1cc(/C=C/C(=O)O)ccc1O)C(C)(C)CCC2(C)C`, the result in experiment [1] was inactive.

In the case of `O=C1OC2(c3cc(Br)c(O)cc3Oc3c2cc(Br)c(O)[c]3[Hg])c2ccccc21` (stereo not given), in experiment [2], the activity change, negative = inhibition was -7.05% [at 0.566 µM].

`O=C1C[C@@H]2OCC=C3CN4CC[C@]56c7ccccc7N1[C@H]5[C@H]2[C@H]3C[C@H]46`: the outcome in experiment [3], in experiment [4], in experiment [5], in experiment [6], in experiment [7] and in [8] was inactive. Moreover, the call in experiment [9] and in experiment [10] was inactive.

On to `COC(=O)C1(C)CCC(O)C2(C)c3cc(O)c(C(C)C)cc3C(O)C(OC(C)=O)C12` (stereo not given), for which the Potency entry in experiment [2] was “inactive”.

On to `CC[C@H](C)[C@H]1O[C@]2(C=C[C@@H]1C)C[C@@H]1C[C@@H](C/C=C(\C)[C@@H](O[C@H]3C[C@H](OC)[C@@H](O[C@H]4C[C@H](OC)[C@@H](O)[C@H](C)O4)[C@H](C)O3)[C@@H](C)/C=C/C=C3\CO[C@@H]4[C@H](O)C(C)=C[C@@H](C(=O)O1)[C@]34O)O2`, for which the molecule was classed as inactive in experiment [1]. For the same molecule, the Potency in experiment [2] was 20.8 µM (active).

As to `CCN1CC2(COC)C3[C@@H](OC)C4C1C3(C1C[C@]3(O)[C@H](OC(=O)c5ccccc5)C1[C@]4(OC(C)=O)[C@@H](O)[C@@H]3OC)[C@H](OC)C[C@H]2O` (stereo not given in full), the Potency entry in experiment [2] is “inactive”.

Regarding `O=c1ccc2[nH]cc(C3=CCNCC3)c2[nH]1`, the molecule was called inactive in experiment [1]. For the same molecule, the Potency result in [2] is “inactive”.

With `C[C@@H]1[C@@H]2Cc3ccc(O)cc3[C@@]1(C)CCN2CC1CC1`, in experiment [1], the result was inactive. In experiment [2], the Potency entry is “inactive”.

In the case of `COc1c(C(C)C)cc2c(c1O)[C@@]1(C(=O)O)CCCC(C)(C)C1CC2` (stereo not given in full), the Potency entry in experiment [2] was “inactive”.

As to `C[C@@]1(C(=O)O)CC[C@]2(C)CC[C@]3(C)C4=CC(=O)c5cc(O)c(O)cc5[C@]4(C)CC[C@@]3(C)[C@@H]2C1`, the molecule was called inactive in [1]. Further, the Potency entry in [2] is “inactive”.

Take `COc1ccc2[nH]cc(CCN)c2c1`: the call in experiment [3], in experiment [4], in experiment [5], in experiment [6], in experiment [7] and in [8] was inactive. For the same molecule, the call in experiment [9] and in experiment [10] was inactive.

Regarding `Oc1cc(Cl)c(Cl)cc1Cl`, the activity change, negative = inhibition in experiment [2] was -13.8% [at 5.25 µM].
